# This is part of a sample that, as a whole, favours compounds with a hit. Of some 83,000 tested, about 20% had one in any assay.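 Cell lines were cultured in 96-well plates, exposed to a single compound concentration, and assessed for percent growth 48 hours later.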 Unmarked numbers belong to inactive results. Calls of active or inactive are those of the source. The calls were made as follows: active = growth percent below 10; inactive = the rest.
# Tests used:
# Assay in all cases: NCI-60 one-dose screen, 48 h (100 = growth as untreated, 0 = no growth, -100 = all killed)
# Settings in all cases: 10 µM unless noted
# [1] = tested on: SR leukemia
# [2] = tested on: RPMI-8226 leukemia
# [3] = tested on: OVCAR-8 ovarian
# [4] = tested on: OVCAR-5 ovarian
# [5] = tested on: OVCAR-4 ovarian
# [6] = tested on: SK-OV-3 ovarian
# [7] = tested on: IGROV1 ovarian
# [8] = tested on: OVCAR-3 ovarian
# [9] = tested on: HS 578T breast
# [10] = tested on: NCI/ADR-RES ovarian
# [11] = tested on: T-47D breast
# [12] = tested on: BT-549 breast
# [13] = tested on: MDA-MB-435 melanoma
# [14] = tested on: SW-620 colon
# [15] = tested on: MCF7 breast
# [16] = tested on: HCT-116 colon
# [17] = tested on: HCC-2998 colon
# [18] = tested on: KM12 colon
# [19] = tested on: MDA-MB-468 breast
SMILES,growth [1],growth [2],growth [3],growth [4],growth [5],growth [6],growth [7],growth [8],growth [9],growth [10],growth [11],growth [12],growth [13],growth [14],growth [15],growth [16],growth [17],growth [18],growth [19]
Cc1cc(=O)oc2cc(OCCOc3ccc(/C=C/C(=O)Nc4ccccc4N)cc3)ccc12,26.1%,1.06% (active),38.5%,39.2%,41.2%,11.1%,38.7%,20.3%,40.6%,16.4%,15.3%,-49.2% (active),42.7%,27.4%,5.65% (active),16.1%,37.9%,13.7%,-45% (active)
CN1C(=O)/C(=C/c2ccc(C(=O)Nc3ncc(Cc4ccc(Cl)cc4Cl)s3)cc2)SC1=S,28.8%,36.3%,39.3%,46.3%,53.6%,53.3%,47.2%,12.9%,44.3%,-11.8% (active),23.9%,31.6%,-4.21% (active),45.1%,30.6%,29.6%,40.4%,15.5%,-9.37% (active)
COc1ccc(C2=NN(c3ccccc3)C(c3ccc(OC)c(OCc4ccccc4)c3)C2)cc1OC (configuration not stated),104%,107%,96.3%,110%,89.8%,93.4%,84.1%,106%,97.7%,103%,84.4%,107%,97.2%,101%,84.9%,74.8%,107%,97.7%,101%
N/C(=N\c1nc2ccccc2s1)NC(=O)Nc1ccc(Cl)cc1Cl,5.8% (active),-1.62% (active),-79.3% (active),-73.2% (active),-87.7% (active),-91.5% (active),-68.5% (active),-95.5% (active),-26.7% (active),-84.8% (active),-10.7% (active),-17.6% (active),-97.3% (active),-67.9% (active),-4.93% (active),-79.6% (active),-25.4% (active),-64.4% (active),-48.6% (active)
CN(C)c1ccnc(NCCCSC(c2ccccc2)(c2ccccc2)c2ccccc2)c1,-55.5% (active),-58.9% (active),59.4%,84.5%,33.4%,63%,50.5%,49.6%,59.9%,40.4%,28%,48.9%,11.3%,8.86% (active),-35.8% (active),-82.3% (active),12.2%,46.7%,-34.9% (active)
Cc1cccc(-c2nc(Nc3cccc(S(N)(=O)=O)c3)c3ccccc3n2)c1,33%,38.3%,2.28% (active),77.2%,52.3%,102%,66.1%,73.4%,76.5%,22.8%,36.4%,88.6%,46.4%,67.6%,33.3%,-5.73% (active),-1.53% (active),11.6%,38.6%
CN(C)c1nc(NCCNS(=O)(=O)c2ccc(C3=Nc4c(N)nc(N)nc4NC(c4ccc(F)cc4)C3)cc2)nc(Nc2ccc(F)cc2)n1 (configuration not stated),0.331% (active),-6.35% (active),43.5%,78.2%,40.8%,73.4%,38.6%,40.9%,51.8%,98%,40.6%,48.7%,31%,39.4%,5.29% (active),30.6%,28.6%,24.5%,-40.7% (active)
CCC(C)(C)c1ccc(OCCCCN2CCN(c3ccncc3)CC2)cc1,-24.2% (active),-31.3% (active),67%,69.2%,56%,32.3%,55.5%,51.1%,20.2%,59.7%,-41.6% (active),27%,39.2%,2.87% (active),-23.1% (active),8.09% (active),-5.55% (active),37.4%,-67.2% (active)
